Inconclusive results are not listed. Active and inactive are the calls of the source. Calls come from the whole dose curve; as a rule, active = well fitted curve in the direction sought with a large enough effect; inconclusive = small, poorly fitted or top-dose-only effect, or another doubt; inactive = no such curve, though single readings can be large; an effect the other way counts as inactive or inconclusive.
Assays:
[1] = qHTS of pediatric cancer cell lines to identify multiple opportunities for drug repurposing: Primary screen for SK-N-MC cells (AID 1347093)
Outline: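 Metabolically active cells were quantified by ATP-dependent luminescence (CellTiter-Glo, 15 min at room temperature) following 48 h treatment. Cells had been plated at 500-1,000 per well and settled for 5 h beforehand.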

[2] = qHTS of pediatric cancer cell lines to identify multiple opportunities for drug repurposing: Primary screen for BT-37 cells (AID 1347094)
Outline: (§1)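 Plated cells (500-1,000 per well, growth media) were allowed to settle for 5 hours, treated with compound dilutions for 48 hours, then lysed with CellTiter-Glo for 15 min at room temperature before luminescence reading.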

[3] = qHTS of pediatric cancer cell lines to identify multiple opportunities for drug repurposing: Primary screen for NB-EBc1 cells (AID 1347095)
Outline: as §1

[4] = qHTS of pediatric cancer cell lines to identify multiple opportunities for drug repurposing: Primary screen for U-2 OS cells (AID 1347096); note: nearly all actives have a fitted effect of over 50% in size
Outline: (§2)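 Cells (500-1,000/well) in growth media were settled 5 h at 37 degrees C, then given compounds for 48 h. Viability was read as CellTiter-Glo luminescence. Primary runs used MIPE at 11 points (0.78 nM-46 µM) and NPC at 8 points (0.59 nM-46 µM); follow-ups used 11 points.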

[5] = qHTS of pediatric cancer cell lines to identify multiple opportunities for drug repurposing: Primary screen for Saos-2 cells (AID 1347097); note: nearly all actives have a fitted effect of over 40% in size
Outline: as §1

[6] = qHTS of pediatric cancer cell lines to identify multiple opportunities for drug repurposing: Primary screen for SK-N-SH cells (AID 1347098); note: nearly all actives have a fitted effect of over 65% in size
Outline: (§3)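 Cells (500-1,000/well) rested 5 h, then received compounds for 48 h; metabolically active cells were measured by CellTiter-Glo luminescence. Final concentrations spanned up to 46 µM (MIPE, 11-point) or 0.59 nM-46 µM (NPC, 8-point) in primary screens, 11-point in follow-ups.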

[7] = qHTS of pediatric cancer cell lines to identify multiple opportunities for drug repurposing: Primary screen for NB1643 cells (AID 1347099); note: nearly all actives have a fitted effect of over 50% in size
Outline: as §1

[8] = qHTS of pediatric cancer cell lines to identify multiple opportunities for drug repurposing: Primary screen for LAN-5 cells (AID 1347100)
Outline: as §2

[9] = qHTS of pediatric cancer cell lines to identify multiple opportunities for drug repurposing: Primary screen for BT-12 cells (AID 1347101); note: nearly all actives have a fitted effect of over 25% in size
Outline: as §3

[10] = qHTS of pediatric cancer cell lines to identify multiple opportunities for drug repurposing: Primary screen for Rh18 cells (AID 1347102); note: nearly all actives have a fitted effect of over 65% in size
Outline: as §2

Measured: Potency
Potency is the fitted concentration of half-maximal effect.

CC=C(C)C(=O)O[C@H]1C(C)=C2[C@@H]3OC(=O)[C@@](C)(O)[C@@]3(O)[C@@H](OC(=O)CCC)C[C@](C)(OC(C)=O)[C@@H]2[C@@H]1OC(=O)CCCCCCC
active: [1] 18.7 nM | [2] 17.2 nM | [3] 118 nM | [4] 296 nM | [5] 74.3 nM | [6] 136 nM | [7] 66.2 nM | [8] 41.8 nM | [9] 48.5 nM | [10] 13.2 nM

O=S(=O)(O)C(F)(F)C(F)(F)C(F)(F)C(F)(F)C(F)(F)C(F)(F)C(F)(F)C(F)(F)F
not listed: [9]
inactive: all other assays above

N#C[C@H](O[C@@H]1O[C@H](CO[C@@H]2O[C@H](CO)[C@H](O)[C@H](O)[C@H]2O)[C@H](O)[C@H](O)[C@H]1O)c1ccccc1
inactive: [3] | [4]
active: [1] 10500 nM | [2] 24300 nM | [5] 18700 nM | [7] 11800 nM | [8] 23500 nM | [9] 24300 nM

O=C(O)COc1nc(Cl)c(Cl)cc1Cl
active: [1] 1 nM | [5] 1 nM
not listed: [9]
inactive: all other assays above

C[C@H]1CCCC=CC2C[C@H](O)C[C@@H]2[C@H](O)C=CC(=O)O1 (some centres not stated)
active: [1] 1 nM | [2] 1 nM | [3] 1 nM | [4] 1 nM | [5] 3720 nM | [6] 1 nM | [7] 1 nM | [8] 1 nM | [10] 1 nM

C=CC(=O)NCNC(=O)C=C
not listed: [9]
inactive: all other assays above

C[C@H]([C@H](O)CCC(C)(C)O)[C@H]1CC[C@@]2(O)C3=CC(=O)[C@@H]4C[C@@H](O)[C@@H](O)C[C@]4(C)[C@@H]3CC[C@]12C
inactive: all assays above

CSCC[C@@H](NC(=O)[C@@H](Cc1ccccc1)NC(=O)CNC(=O)CNC(=O)[C@@H](N)Cc1ccc(O)cc1)C(=O)O
not listed: [9]
inactive: all other assays above

COC(C)(C)CCCC(C)C/C=C/C(C)=C/C(=O)OC(C)C (configuration not stated)
not listed: [9]
inactive: all other assays above

From PubChem BioAssay (NCATS)
